Test results from PubChem BioAssay AID1259415 (National Center for Advancing Translational Sciences (NCATS), 2018).
Among all 410,000 compounds or so, about 18,000 (4.4%) were called active. About 7% were inconclusive and are not listed. The full list was thinned out, with actives kept by preference. Unmarked numbers belong to inactive results. Cut-off read from the data, not from the text of the source: active = activity change below about -60%; inconclusive = no clear call, values can overlap the other calls; inactive = above about -39%.

experiment: qHTS Assay for inhibitors of the human cytomegalovirus (HCMV); conditions: HFF cells, HCMV-luciferase reporter, 72 h; at 57.5 µM; hits give low values
Outline: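 Cell-based, HFFs, 1000 cells/well, 16 h 37C; cpds in DMSO + HCMV-luc, MOI 1 PFU/cell; 72 h 37C; OneGlo luminescence after 5 min RT; norm. to buffer vs Salinomycin 10uM.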
% is set by controls: 0 for no effect and ±100 for the full control effect.

Row | SMILES | activity change, negative = inhibition
1 | CC1CCc2sc(C(=O)N/N=C/C3CCCCC3)cc2C1 (stereo not drawn) | 13.4%
2 | Cc1nn(-c2ccc(N3CCCCC3)nn2)c(C)c1CCC(=O)NCc1ccccc1F | -16.6%
3 | CCCN(CCC)CCNC(=O)Cn1cnc2sc(C)c(S(=O)(=O)N3CCC(C)CC3)c2c1=O | 3.59%
4 | CCOc1ccccc1C(=O)NCc1ccc2c(c1)CCN2C(=O)c1ccc(F)cc1 | -15.6%
5 | Cc1ccccc1NC(=O)C1CCCN(C(=O)NCc2ccccc2)C1 (stereo not drawn) | -18.4%
6 | CCC(=O)Nc1cccc(C(=O)OCc2cc(=O)n3nc(CC)sc3n2)c1 | -14.2%
7 | Cc1cccc(N2CCN(C3=C(c4ccccc4)C(=O)c4ccccc43)CC2)c1C | -15.5%
8 | O=C(NC1CCCCC1)C1CC(=O)N(CCc2ccccc2)C1 (stereo not drawn) | -109% (active)
9 | COC(=O)/C(=C\Nc1ccccc1)NC(=O)c1ccc(Cl)cc1Cl | -5.36%
10 | Cc1ccc(Cl)cc1N(C)C(=O)C1CCCN(c2ncnc3onc(-c4ccc(F)cc4)c23)C1 (stereo not drawn) | -73.3% (active)
11 | COCCNC(=O)c1ccc2c(c1)N(Cc1cccc(Cl)c1)C(=O)c1ccccc1S2(=O)=O | 5.49%
12 | O=C(N/N=C/c1ccccc1O)/C(=C/c1ccccc1)CCO | -88.1% (active)
13 | CCN1CCN(C(c2ccc(C)cc2)c2c(O)cc(C)n(Cc3ccco3)c2=O)CC1 (stereo not drawn) | 25%
14 | COc1ccc(-c2cc(NC=O)c3ncc(-c4cccc(C(=O)N(C)C)c4)n3c2)c(OC)c1 | 40.1%
15 | N#Cc1ccc(C(=O)Nc2nc(-c3cccs3)c(C(=O)C(F)(F)F)s2)cc1 | -96.5% (active)
16 | COC(=O)c1ccccc1NC(=O)c1ccc(COc2ccccc2Cl)o1 | 14.7%
17 | CC1CCCN(c2cc3c(cc2F)c(=O)c(S(=O)(=O)c2cccc(Cl)c2)cn3Cc2ccccc2)C1 (stereo not drawn) | -26.5%
18 | O=C(O)CSc1nccn1-c1cccc(Cl)c1 | -24.9%
19 | COc1cc(NC(=O)COC(=O)c2cc(S(=O)(=O)N3CCOCC3)ccc2F)cc(OC)c1 | -68.7% (active)
20 | O=C1CSc2ccc(S(=O)(=O)NCc3ccccc3)cc2N1 | 0%
21 | O=S1(=O)CC(N2CCSCC2)CN1Cc1cn(Cc2cccc(Cl)c2)nn1 (stereo not drawn) | -0.598%
22 | COc1cc(OC)c(NC(=O)c2cnc(N3CCCC3)nc2C)cc1Cl | -14.2%

Row | SMILES | activity change, negative = inhibition
23 | COc1ccc(C(CCN(Cc2ccc(OC)c(OC)c2)C(=O)CCl)c2ccccc2)cc1 (stereo not drawn) | -91.8% (active)
24 | CCCCNC(=O)C(C)N(CCN(C)C)C(=O)CCCN1C(=O)NC(c2ccc(Cl)cc2)C(C(=O)OCc2ccccc2)=C1C (stereo not drawn) | -68% (active)
25 | O=C(C1CC(=O)N(c2ccc(Br)cc2)C1)N1CCCC1 (stereo not drawn) | -23.4%
26 | COCCNC(=O)c1cc(-c2cccc(Cl)c2)on1 | -70.5% (active)
27 | O=C(N/N=C/c1ccc(Cl)c(Cl)c1)c1ccc2nc[nH]c2c1 | -65.6% (active)
28 | COc1ccccc1CN1CCC(CNC(=O)c2cnn(-c3ccccc3Cl)c2C2CCN(C(=O)OC(C)(C)C)CC2)CC1 | -7.53%
29 | CCOC(=O)CN1C(C(=O)c2ccccc2)=C(OC(=O)C(C)(C)C)c2ccccc2S1(=O)=O | -14%
30 | COc1ccc(CCNCc2c(-c3ccccc3)n(C)c3ccccc23)cc1 | -5.91%
31 | CCOC(=O)c1c(NC(=O)COc2cc(C)ccc2C(C)C)sc(C)c1C | 12.8%
32 | CCCOC(=O)c1c(NC(=O)c2cnn3c2NC(c2ccccc2)CC3C(F)(F)F)sc2c1CCCC2 (stereo not drawn) | -29.2%
33 | CCN1/C(=C/C(=S)Nc2ccccc2)Sc2ccccc21 | -90.8% (active)
34 | COc1cc(OC)cc(-c2nc3ccccc3c(=O)n2NC(=O)c2cccnc2Cl)c1 | -24.5%
35 | COc1cccc(NC(=O)c2nn(C34CC5CC(CC(C5)C3)C4)cc2[N+](=O)[O-])c1 | -71.1% (active)
36 | COc1ccc(-n2c(SCC(N)=O)nc3c(oc4ccccc43)c2=O)cc1 | -15.1%
37 | CCOc1ccc(N(CC)S(=O)(=O)N2CCCC(C(=O)NCc3ccc(Cl)cc3)C2)cc1 (stereo not drawn) | -15.9%
38 | CCc1ccccc1NC(=O)CN(C)S(=O)(=O)c1ccc2c(c1)c(=O)n(C)c(=O)n2C | 14.6%
39 | Cc1nc(N2CCCCC2)sc1C=O | -68.8% (active)
40 | Cc1ccccc1CNC(=O)C(=O)NCC(c1cccs1)S(=O)(=O)c1cccs1 (stereo not drawn) | -7.75%
41 | CCN(CC)S(=O)(=O)c1cccc(NC(=O)c2ccc(S(=O)(=O)N3CCCC3)cc2)c1 | -65.5% (active)
42 | CC1CCN(C2=NC(=O)/C(=C/c3cn[nH]c3-c3ccccc3)S2)CC1 | -1.68%
43 | COc1cc(OC)c(OC)cc1/C=C/c1nc2ccccc2c(=O)n1-c1ccc(Br)c(C)c1 | 3.49%
44 | CCOc1ccc(N2C(=O)CN(c3cccc4ccccc34)C2=S)cc1 | 28.1%

Row | SMILES | activity change, negative = inhibition
45 | CC(C)(C)OC(=O)N1CCC(c2c(C(=O)N3CCN(c4cccc(Cl)c4)CC3)cnn2-c2cccc(Cl)c2)CC1 | 26.6%
46 | CC(CCc1ccccc1)NCC(O)c1cccc([N+](=O)[O-])c1 (stereo not drawn) | -22%
47 | S=c1[nH]nc2c3c4c(sc3ncn12)CCCC4 | -26.7%
48 | O=C(NN1C(=O)C2C3C=CC(C4CC34)C2C1=O)c1ccc(Cl)cc1 (stereo not drawn) | 11.6%
49 | CCOc1ccc(-c2n[nH]c3c2C(c2ccccc2OC)N(c2ccc(Br)cc2)C3=O)cc1 (stereo not drawn) | 21.3%
50 | O=C(Nc1ccc2c(c1)OCCO2)C1c2ccccc2OCC(=O)N1Cc1ccccn1 (stereo not drawn) | 3.21%
51 | COC(=O)c1nc2n(n1)C(c1ccc([N+](=O)[O-])cc1)C(C(=O)Nc1ccc(Cl)cc1)=C(C)N2 (stereo not drawn) | 5.33%
52 | COc1ccccc1C(=O)N1O[C@]23C=C[C@]14C[C@@H](O)CC[C@]4(C)C2CC[C@]1(C)[C@@H]([C@H](C)/C=C/[C@H](C)C(C)C)CC[C@H]13 (stereo partly drawn) | 27.5%
53 | CCc1nccn1S(=O)(=O)c1cc(Br)ccc1Br | 3.85%
54 | CCCCCn1c(CCCNC(=O)c2ccccc2OC)nc2ccccc21 | -34.7%
55 | CCOc1ccc(NC(=O)CSc2c3c(nc4ccccc24)CCCC3)cc1 | -11.9%
56 | O=C(/C=C/c1ccccc1)N1CCN(Cc2cc(=O)n3nc(-c4ccccc4F)sc3n2)CC1 | 34.4%
57 | Cc1ccc(Cl)cc1N1CCN(C(=O)c2cccn3c(=O)c4cc(Cl)ccc4nc23)CC1 | -4.38%
58 | COc1ccc(N(C)S(=O)(=O)c2ccc3c(c2)CC(C)N3C(=O)C2CC2)c(OC)c1 (stereo not drawn) | -22.8%
59 | CN(Cc1ccccc1)c1ccc(-c2nc(-c3ccccc3)no2)cc1[N+](=O)[O-] | 22.8%
60 | COc1ccc(-c2noc(CSc3nc(C)cc(=O)[nH]3)n2)cc1OC | 14.1%
61 | Cc1oc2cc3oc(=O)ccc3cc2c1C | 57.6%
62 | Cc1ccc(C(=O)Nc2c(C(=O)NC(C)(C)C)oc3ccccc23)cc1 | -18.8%
63 | CCN(C(=O)CN1CCN(Cc2ccccc2)CC1)c1c(N)n(Cc2ccccc2)c(=O)[nH]c1=O | 3.73%
64 | CC(C)(CSc1nncn1/N=C/c1ccco1)NS(=O)(=O)c1ccc(Cl)cc1 | -28.3%
65 | CCOC(=O)c1[nH]c2c(c1-c1ccccc1)C(=O)CC(c1ccc(Cl)cc1)C2 (stereo not drawn) | -60.6% (active)
66 | Cc1ccc(C)c(Cn2c(C)c(CNCc3ccc(F)cc3)c(C(=O)O)c2C)c1 | 18.1%

Row | SMILES | activity change, negative = inhibition
67 | CCOC(=O)c1cc2c(=O)n3ccccc3nc2n(CC2CCCO2)c1=NC(=O)c1ccc(C(C)(C)C)cc1 (stereo not drawn) | 23.6%
68 | COc1ccc(/C=C/c2noc(-c3ccccc3O)n2)cc1OC | 63.9%
69 | CCOc1cc2[nH]c(=S)n(CCCN3CCCC3=O)c(=O)c2cc1OCC | -13%
70 | Cc1ccc(C2c3[nH]c4ccccc4c3CCN2C(=O)c2cccc(C)c2)cc1 (stereo not drawn) | -22.4%
71 | C/C(=N/NC(=O)CSc1ccccn1)c1ccc([N+](=O)[O-])cc1 | 21.4%
72 | Cc1ccc(S(=O)(=O)c2nnn3c2nc(N2CCN(c4ccccc4F)CC2)c2cc(Cl)ccc23)cc1C | 11.3%
73 | Cc1cccc(N2CCN(S(=O)(=O)c3ccc(-c4cc(C)no4)s3)CC2C)c1 (stereo not drawn) | 15.2%
74 | COc1cccc(-c2nc(CS(=O)(=O)CC(=O)N3CCN(c4cc(C)ccc4C)CC3)c(C)o2)c1 | -75.7% (active)
75 | O=C(Nc1ncc2c(n1)-c1ccccc1OC2)c1ccc(Cl)cc1 | 16.2%
76 | c1ccc2c(CSCc3nc4ccccc4[nH]3)cccc2c1 | -92.5% (active)
77 | O=C(CSc1ncc(CO)n1Cc1ccc(F)cc1)NCc1ccco1 | -7.64%
78 | Cc1nc(Nc2ccccc2F)c2nnn(Cc3ccccc3Cl)c2n1 | 33.3%
79 | Cc1ccc2c(=O)c(C(=O)c3ccc(F)cc3)cn(CC(=O)NC3CCCCC3)c2n1 | 6.71%
80 | COc1ccc(-c2cc(-c3ccccc3)nc3c2COc2ccc(Cl)cc2-3)cc1 | 9.57%
81 | O=C(NNC(=O)c1ccccc1O)c1ccccc1O | -97% (active)
82 | CCc1ccccc1NC(=O)CN(C)C(=O)COc1ccc(C)nc1[N+](=O)[O-] | -24.2%
83 | COc1ccc(OC)c(NC(=O)CSC2=Nc3ccccc3C3=NC(CC(=O)NCc4ccc(F)cc4)C(=O)N23)c1 (stereo not drawn) | -67.3% (active)
84 | O=C(NCCCO)c1nn(-c2ccc(Cl)cc2)nc1CO | -7.65%
85 | CCOC(=O)c1c(C)oc2nc(C)nc(N3CCN(c4ccc(OC)cc4)CC3)c12 | -14.4%
86 | Cc1ccc(NC2=NC(c3ccccc3)n3c(nc(C)cc3=O)N2)cc1 (stereo not drawn) | -12%
87 | CCOc1ccc(CCNC(=O)Cn2nc(CC)n3c(cc4sc(CC)cc43)c2=O)cc1OCC | -8.37%
88 | COc1cccc(CNC(=O)C(=O)NCC(c2cccs2)S(=O)(=O)c2ccccc2)c1 (stereo not drawn) | -19.1%
